Reference: PubChem BioAssay (NCATS)
Inconclusive results are not listed. Values without a mark were called inactive. Active and inactive are the calls of the source. Calls come from the whole dose curve; as a rule, active = well fitted inhibition curve with a large enough effect; inconclusive = small, poorly fitted or top-dose-only effect; inactive = flat fitted curve, though single readings scatter.

molecular target: Voltage-gated inwardly rectifying potassium channel KCNH2 (Homo sapiens) (UniProt Q12809); assay: qHTS Assay for Small Molecule Inhibitors of the Human hERG Channel Activity (AID 588834); conditions: U2OS BacMam hERG, FluxOR thallium flux fluorescence; series mostly up to 46.1 µM; activity change, negative = inhibition: at the top concentration;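 note: lower thallium flux fluorescence means stronger hERG block; nearly all actives have a fitted effect of over 50% in size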; for activity change, negative = inhibition: top concentration of the series differs between compounds
In short: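 In hERG-transduced U2OS cells, dye-loaded for 1 hr at room temperature in dark, test compounds incubated 10 min at 37 °C before thallium stimulation. AC50 values derived by Hill modelling of concentration-response.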
% is set by controls: 0 for no effect and ±100 for the full control effect; potency is the fitted concentration of half-maximal effect.

Chain of Voltage-gated inwardly rectifying potassium channel KCNH2 (Homo sapiens) (Q12809 whole entry, looked up): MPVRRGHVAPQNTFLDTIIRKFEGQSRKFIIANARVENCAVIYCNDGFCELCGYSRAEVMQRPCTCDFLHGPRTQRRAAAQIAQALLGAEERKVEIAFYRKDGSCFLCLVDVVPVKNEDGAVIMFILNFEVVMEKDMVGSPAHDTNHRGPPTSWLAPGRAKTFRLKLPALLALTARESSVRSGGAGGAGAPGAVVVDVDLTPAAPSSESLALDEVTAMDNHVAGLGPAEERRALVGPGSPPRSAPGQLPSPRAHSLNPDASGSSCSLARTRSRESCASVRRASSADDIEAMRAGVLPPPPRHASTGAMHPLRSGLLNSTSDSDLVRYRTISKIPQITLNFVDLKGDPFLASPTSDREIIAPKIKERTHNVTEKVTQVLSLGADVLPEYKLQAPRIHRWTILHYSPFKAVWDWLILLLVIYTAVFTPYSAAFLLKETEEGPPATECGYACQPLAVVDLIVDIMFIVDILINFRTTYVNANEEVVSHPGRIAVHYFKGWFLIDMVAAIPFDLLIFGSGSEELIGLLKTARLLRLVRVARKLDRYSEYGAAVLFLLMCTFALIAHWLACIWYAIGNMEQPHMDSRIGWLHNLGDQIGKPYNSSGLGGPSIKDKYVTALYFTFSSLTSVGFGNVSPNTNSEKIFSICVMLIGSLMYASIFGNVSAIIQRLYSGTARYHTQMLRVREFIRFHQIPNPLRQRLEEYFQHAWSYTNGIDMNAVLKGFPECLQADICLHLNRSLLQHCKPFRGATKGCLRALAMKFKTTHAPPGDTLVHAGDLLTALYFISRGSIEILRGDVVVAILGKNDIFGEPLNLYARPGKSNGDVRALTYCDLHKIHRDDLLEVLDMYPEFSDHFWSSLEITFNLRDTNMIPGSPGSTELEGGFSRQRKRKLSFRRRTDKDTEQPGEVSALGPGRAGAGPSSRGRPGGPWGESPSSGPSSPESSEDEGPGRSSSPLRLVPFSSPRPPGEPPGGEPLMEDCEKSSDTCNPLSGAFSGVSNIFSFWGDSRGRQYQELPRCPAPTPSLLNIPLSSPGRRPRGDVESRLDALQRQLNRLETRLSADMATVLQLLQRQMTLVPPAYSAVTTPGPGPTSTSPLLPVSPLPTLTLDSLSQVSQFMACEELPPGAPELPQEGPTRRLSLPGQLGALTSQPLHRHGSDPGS

Row | Structure (SMILES) | activity change, negative = inhibition | Potency
1 | CC(=O)O[C@H]1C[C@H](O[C@H]2[C@@H](O)C[C@H](O[C@H]3[C@@H](O)C[C@H](O[C@H]4CC[C@@]5(C)[C@H](CC[C@@H]6[C@@H]5C[C@@H](O)[C@]5(C)[C@@H](C7=CC(=O)OC7)CC[C@]65O)C4)O[C@@H]3C)O[C@@H]2C)O[C@H](C)[C@H]1O[C@@H]1O[C@H](CO)[C@@H](O)[C@H](O)[C@H]1O | -13.7% | 
2 | C[C@H]1CC[C@]2(NC1)O[C@H]1C[C@H]3[C@@H]4CC[C@H]5C[C@@H](O)CC[C@]5(C)[C@H]4CC[C@]3(C)[C@H]1[C@@H]2C | 11% | 
3 | C[N+](C)(C)CC#CCN1CCCC1=O | 9.74% | 
4 | O=[N+]([O-])c1cc(O)c(O)c([N+](=O)[O-])c1 | 7.24% | 
5 | O=C(OCCN1CCCCC1)C(O)(c1ccccc1)c1ccccc1 |  | 11.2 µM (active)
6 | OC1CCCCC1N1CCC(c2ccccc2)CC1 (stereo not drawn) | 5.58% | 
7 | O=C1C=C2C=C[C@@H]3C[C@@]2(O1)[C@H]1CCCCN31 | 7.29% | 
8 | NC(=O)c1ccc(OCC(O)CN2CC=C(c3ccc(F)cc3)CC2)cc1 (stereo not drawn) |  | 7.94 µM (active)
9 | CN(C)[C@@H]1C(=O)C(C(N)=O)=C(O)[C@@]2(O)C(=O)C3=C(O)c4c(O)ccc(Cl)c4[C@@](C)(O)[C@H]3C[C@@H]12 | -35.5% [at 20.6 µM] | 
10 | N[C@@H](CCl)C(=O)O | 5.27% | 
11 | Clc1ccc(C2(Cn3cncn3)OCCO2)c(Cl)c1 | 21.3% | 
12 | CCNC1(c2cccs2)CCCCC1=O (stereo not drawn) | 10.3% [at 20.6 µM] | 
13 | CCCCCCC(=O)O[C@H]1CC[C@H]2[C@@H]3CC[C@H]4CC(=O)C=C(C)[C@]4(C)[C@H]3CC[C@]12C |  | 14.1 µM (active)
